Laboratory results as given in PubChem BioAssay (NCI).
Several values for one entry are separate records, joined by “and”; a condition that tells them apart may be missing. Identical values can stand only once. This is part of a sample that, as a whole, favours compounds with a hit. Of some 79,000 tested, about 15% had one in any assay. A number with no mark means an inactive call. No stated cut-off is given here; in the data, active means growth inhibition above about 70%; inactive means the rest. Where a SMILES comes first, the peptide text is derived from it. The star is where a group is joined. Cbz = O=C(OCc1ccccc1)*; OBn = c1ccc(CO*)cc1

Experiment: NCI Yeast Anticancer Drug Screen. Data for the sgs1 mgt1 strain (AID 161);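 further: 0% = growth of cultures given vehicle only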
Conditions: S. cerevisiae sgs1 mgt1 strain, stronger effect = higher value; at 50.0 µM unless noted
How it was run: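 Compounds are added to genetically altered yeast, and growth is compared with cultures given vehicle alone to give percent inhibition.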

In the case of `O=C1c2c(O)ccc(O)c2C(=O)c2c(NCCNCCO)ccc(NCCNCCO)c21`, the growth inhibition is reported as 54.2% and -52%.
With `O=C(O)c1cccnc1C(=O)O` the growth inhibition was 2.65% and -2.2%.

In order of rising growth inhibition:
1. CSC(N)=Nc1cccc2ccccc12  -40.5%
2. CCCC1SCC(=O)N1c1nncs1 (stereo not drawn)  -23.2%
3. CN(C)c1cccc2c(S(=O)(=O)NCCCNCCN)cccc12  -20.9%
4. CCn1nc(C)c2c1C(=O)NC(C)C(=O)N2 (stereo not drawn)  -13.5%
5. CCOC(=O)Cn1cncc1C  -13.5%
6. CCSCCC#N  -13%
7. CN(C)c1ccc(/C=C/C(=O)N[C@@H]2C(=O)N3[C@@H]2SC(C)(C)[C@@H]3C(=O)O)cc1  -11.9%
8. CN(O)C(=O)CCC(NC(=O)CCC(N)C(=O)O)C(=O)NCC(=O)O (stereo not drawn)  -11.9%
9. NC(=O)C1CC1  -9.7%
10. CNC(=O)N(CCCC(NC(C)=O)C(=O)NCc1ccccc1)Cc1ccccc1 (stereo not drawn)  -7.95%
11. Oc1ccccc1-c1cc(-c2ccccc2)nc(NCCCNc2nc(-c3ccccc3)cc(-c3ccccc3O)n2)n1  -5.3%
12. CCC(CC)/C(=N/Nc1ccc([N+](=O)[O-])cc1[N+](=O)[O-])C1=CCCCC1  -5.1%
13. COc1ccc(N=Nc2nc(N)c(C(N)=O)[nH]2)cc1  -4.75%
14. OC(c1ccc(OCc2ccccc2)cc1)c1ccccn1 (stereo not drawn)  -4.45%
15. Cc1cc2nncn2c2ccccc12  -2.9%
16. COC(=O)C(Cc1ccc(O)cc1)NC(=O)C(CC(=O)OCc1ccccc1)NC(=O)OCc1ccccc1 (stereo not drawn) (Cbz-Asp(OBn)-Tyr-OMe; configuration not given here)  -0.7%
17. COc1cccc(C2c3cc4c(cc3OC(C)(O)C2C)OCO4)c1O (stereo not drawn)  -0.25%
18. NC(=S)Cc1ccncc1  3.45%
19. COC(=O)CC(C)N(c1ccc(Cl)c(Cl)c1)S(=O)(=O)c1ccc(C)cc1 (stereo not drawn)  4.1%
20. COCCOC(=O)OCCOC  4.75%
21. CC(O)CNC1=CC(=O)C(=O)c2ccccc21 (stereo not drawn)  4.8%
22. CC(C)=NOc1ccccc1[N+](=O)[O-]  7.15%
23. O=C1NC(=S)S/C1=C/C=C/c1ccccc1  7.7%
24. Cc1ccc(C2OC3=C(Nc4ccc([N+](=O)[O-])cc4N3)C2=O)cc1 (stereo not drawn)  8.65%
25. O=C(NC1(Sc2ccccc2)CC1)c1ccc(Cl)cc1  8.9%
26. CC(C)(O)C(O)c1ccccc1 (stereo not drawn)  9.1%
27. O=C(NO)c1ccccc1  11.6%
28. CCN(CC)CCOC(=O)c1cc2ccccc2s1  13.1%
29. CC1=CSC2=NCCCCN12  13.3%
30. CCCCCCCCCCCC  13.6%
31. CC#CC#C/C(=C/C=CC(=O)OC)SC  13.7%
32. CCCCOC(=O)NC(=O)c1cc2cc(Cl)ccc2oc1=O  13.9%
33. O=C1C(Br)=C[C@H]2C3C=CC(Br)(C3=O)[C@@H]12 (stereo partly drawn)  14.9%
34. CCCCCCN(CCCCCC)CC(O)c1cc(-c2ccc(Cl)cc2)nc2c(Cl)cccc12 (stereo not drawn)  18.4%
35. Cc1ccc2nc(NC(=O)C(=O)C(C#N)c3nc4ccccc4s3)sc2c1 (stereo not drawn)  19.7%
36. O=C1NC(=O)c2c(O)cccc21  21.1%
37. COc1ccccc1CN1CCCN(Cc2ccccc2OC)C1c1ccc(N(C)C)cc1  32.5%

Experiment: NCI Yeast Anticancer Drug Screen. Data for the cln2 rad14 strain (AID 165);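 further: 0% = growth equal to vehicle treated cultures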
Conditions: S. cerevisiae cln2 rad14 strain, stronger effect = higher value; at 50.0 µM unless noted
How it was run: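 Strain: cln2 rad14 yeast, altered in cell cycle control and DNA damage repair. Read-out: growth inhibition vs vehicle.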

With `O=C1c2c(O)ccc(O)c2C(=O)c2c(NCCNCCO)ccc(NCCNCCO)c21` the growth inhibition was -41.9% and -21.4%.
In the case of `O=C(O)c1cccnc1C(=O)O`, the growth inhibition is reported as -30.2% and 10.3%.

In order of falling growth inhibition:
1. Cc1ccc2nc(NC(=O)C(=O)C(C#N)c3nc4ccccc4s3)sc2c1 (stereo not drawn)  25.6%
2. O=C1C(Br)=C[C@H]2C3C=CC(Br)(C3=O)[C@@H]12 (stereo partly drawn)  25.2%
3. CN(C)c1cccc2c(S(=O)(=O)NCCCNCCN)cccc12  24.4%
4. COc1ccccc1CN1CCCN(Cc2ccccc2OC)C1c1ccc(N(C)C)cc1  22.8%
5. O=C(NO)c1ccccc1  21.8%
6. O=C(NC1(Sc2ccccc2)CC1)c1ccc(Cl)cc1  20.6%
7. O=C1NC(=O)c2c(O)cccc21  18.2%
8. CNC(=O)N(CCCC(NC(C)=O)C(=O)NCc1ccccc1)Cc1ccccc1 (stereo not drawn)  17.6%
9. CCn1nc(C)c2c1C(=O)NC(C)C(=O)N2 (stereo not drawn)  16.4%
10. O=C1NC(=S)S/C1=C/C=C/c1ccccc1  15.9%
11. Cc1ccc(C2OC3=C(Nc4ccc([N+](=O)[O-])cc4N3)C2=O)cc1 (stereo not drawn)  12.8%
12. CC#CC#C/C(=C/C=CC(=O)OC)SC  12.3%
13. CCCCOC(=O)NC(=O)c1cc2cc(Cl)ccc2oc1=O  10.7%
14. CC1=CSC2=NCCCCN12  8.55%
15. CN(C)c1ccc(/C=C/C(=O)N[C@@H]2C(=O)N3[C@@H]2SC(C)(C)[C@@H]3C(=O)O)cc1  6.35%
16. CC(O)CNC1=CC(=O)C(=O)c2ccccc21 (stereo not drawn)  4.3%
17. CCN(CC)CCOC(=O)c1cc2ccccc2s1  2.85%
18. CC(C)(O)C(O)c1ccccc1 (stereo not drawn)  2.3%
19. NC(=S)Cc1ccncc1  1.15%
20. CCSCCC#N  0.3%
21. CN(O)C(=O)CCC(NC(=O)CCC(N)C(=O)O)C(=O)NCC(=O)O (stereo not drawn)  0.1%
22. CCCCCCN(CCCCCC)CC(O)c1cc(-c2ccc(Cl)cc2)nc2c(Cl)cccc12 (stereo not drawn)  -0.35%
23. COC(=O)C(Cc1ccc(O)cc1)NC(=O)C(CC(=O)OCc1ccccc1)NC(=O)OCc1ccccc1 (stereo not drawn) (Cbz-Asp(OBn)-Tyr-OMe; configuration not given here)  -3.45%
24. NC(=O)C1CC1  -7.7%
25. CSC(N)=Nc1cccc2ccccc12  -10.9%
26. Cc1cc2nncn2c2ccccc12  -12.3%
27. CC(C)=NOc1ccccc1[N+](=O)[O-]  -14.7%
28. Oc1ccccc1-c1cc(-c2ccccc2)nc(NCCCNc2nc(-c3ccccc3)cc(-c3ccccc3O)n2)n1  -14.8%
29. OC(c1ccc(OCc2ccccc2)cc1)c1ccccn1 (stereo not drawn)  -16.4%
30. COC(=O)CC(C)N(c1ccc(Cl)c(Cl)c1)S(=O)(=O)c1ccc(C)cc1 (stereo not drawn)  -19.1%
31. CCC(CC)/C(=N/Nc1ccc([N+](=O)[O-])cc1[N+](=O)[O-])C1=CCCCC1  -24.1%
32. COc1cccc(C2c3cc4c(cc3OC(C)(O)C2C)OCO4)c1O (stereo not drawn)  -24.8%
33. CCCCCCCCCCCC  -25.9%
34. COc1ccc(N=Nc2nc(N)c(C(N)=O)[nH]2)cc1  -28.5%
35. CCCC1SCC(=O)N1c1nncs1 (stereo not drawn)  -29.1%
36. COCCOC(=O)OCCOC  -31.7%
37. CCOC(=O)Cn1cncc1C  -73.6%
